# Measured values: PubChem BioAssay AID504697 (The Scripps Research Institute Molecular Screening Center, 2011)
# Activity calls are given as the source filed them.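 How the source made its calls: active means EC50 at or below 10 µM; inactive means EC50 above 10 µM.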
# Assay: fluorescence interference artefacts, compound only, dose response, artefact control for cardiac thin filament activator project, biochemical, no RTF in test wells (AID 504697);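 further: emission near 535 nm under roughly 485 nm excitation as for IANBD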
# Settings: compound-only fluorescence in RTF assay buffer with Ca2+ (no RTF in test wells), artifact counterscreen
row,Compound,EC50
1,Cn1ncc2c(O/N=C(\N)c3ccc(C(F)(F)F)cc3)ncnc21,> 71.5 µM (inactive)
2,O=C1c2ccsc2SCCN1Cc1ccc(F)cc1,> 71.5 µM (inactive)
3,O=C(Nc1ccccc1)NC1CS(=O)(=O)CC1O (stereo unspecified),> 71.5 µM (inactive)
4,COc1ccc(/C=C2\SC(=S)N(CCCC(=O)Nc3ccccc3C(=O)O)C2=O)cc1OC,53.3 µM (inactive)
5,COc1cc(N2CCCC2)c(OC)cc1/C=C1/NC(=S)NC1=O,4.35 µM (active)
6,COCCn1c(=O)c2ccccc2c2ccccc2c1=O,> 71.5 µM (inactive)
7,N#C/C(=C\c1ccc(N2CCOCC2)o1)C(=O)NC1CCCCC1,16.5 µM (inactive)
8,COC(=O)c1sc(N2C(=O)C(O)=C(C(=O)c3ccc(C)o3)C2c2ccc(F)cc2)nc1C (stereo unspecified),> 71.4 µM (inactive)
9,CCN(CC)c1ccc(/C=C2\C(=O)c3ccc(C(=O)O)cc3C2=O)cc1,1.04 µM (active)
10,COc1cc(-c2c(-c3ccc4c(c3)OCO4)noc2C)ccc1F,> 71.4 µM (inactive)
11,CC(Oc1ccc(F)cc1)C(=O)Nc1sc2c(c1C(=O)NCc1cccnc1)CCCC2 (stereo unspecified),> 71.5 µM (inactive)
12,N#C/C(=C\c1ccc(-c2ccc(F)cc2)o1)C(=O)Nc1nc(-c2cccs2)cs1,> 71.5 µM (inactive)
13,Cc1nnc(SCC(=O)NC(C)(C)C)n1C1CCCCC1,> 71.5 µM (inactive)
14,COC(=O)C1=C(C)NC(=O)/C1=C\N(C)C,> 71.5 µM (inactive)
15,CCN1C(=O)/C(=C/N2CCc3ccccc32)SC1=S,10.1 µM (inactive)
16,CCN1/C(=C/c2ccc3cc(C)ccc3[n+]2CC)Sc2ccccc21,> 71.4 µM (inactive)
17,CCn1nc(-c2ccccc2)c2nc3ccccc3nc21,10.3 µM (inactive)
18,CN(C)c1ccc(N=Cc2nc(-c3ccccc3)oc2O)cc1,6.84 µM (active)
19,CC(=O)N1CCc2c(sc(NC(=O)C3CCCN3S(=O)(=O)c3cccs3)c2C(N)=O)C1 (stereo unspecified),42.6 µM (inactive)
20,O=C(O)c1ccccc1CSc1nnnn1-c1ccccc1,> 71.5 µM (inactive)
21,Cc1ccc(N2C(=O)C3C(C(=O)c4ccccc4)=NN(c4ccccc4)C3C2=O)cc1 (stereo unspecified),33.8 µM (inactive)
